Source: PubChem BioAssay (Small Molecule Screening Facility, UW Madison)
RMI FANCM FP – blocks RMI1/RMI2 complex binding to FANCM MM2 peptide | Fluorescence polarization, RMI core complex with F-MM2 peptide; stronger effect = lower value | FP signal (polarization) at 33 µM | 70,000 tested, 0.58% active; in the data active = FP signal below about 40
Of the large screens only hits and unclear results are named; the others gave an inactive call; ! = a repeat was not active. The entries come from a sample that favours hits as a whole.

O=C(c1ccccc1Cl)c1cc(Cl)ccc1NC(=O)c1cc(Cl)sc1Cl	none
Cc1cc(O)c(C(=O)Nc2cccc(Cl)c2)c(=O)n1CC1CCCO1 (stereo not given)	none
CS(=O)(=O)c1cccc(C(=O)Nc2ccc(Br)cc2C(=O)c2ccccc2Cl)c1	none
C[C@H](Cc1ccc2c(c1)OC(C(=O)O)(C(=O)O)O2)NC[C@H](O)c1cccc(Cl)c1	none
CC(Cc1ccc(O)cc1)NCC(O)c1cc(O)cc(O)c1 (stereo not given)	RMI FANCM FP -13!
O=C1C=CC(=O)c2c(O)cccc21	RMI FANCM FP -18
O=C1c2ccccc2C(=O)c2ccccc21	none
COc1ccc2c3c([nH]c2c1)C(C)=NCC3	RMI FANCM FP 35!
COc1ccccc1C=C(C#N)C#N	none
Cc1nc2ccc(NC(=O)C3CCCC3)cc2c(=O)n1-c1ccccc1	none
COc1ccc2c(c1)[nH]c1c(C)nccc12	none
CC12CCC3C(CC[C@H]4CC(=O)CCC34C)C1CCC2=O (stereo not given in full)	none
NCCc1cc(O)c(O)cc1O	none
O=C(Cc1csc2nc(-c3ccc(F)cc3)cn12)N1CCN(Cc2ccccc2)CC1	none
CCOC(=O)c1c(NC(=O)c2cccc3ccccc23)sc2c1CCCC2	none
COc1ccccc1N1CCN(CC(=O)Nc2ccc(Cl)cc2C(=O)c2ccccc2)CC1	none
O=C(Nc1ccc(F)c(F)c1F)c1cccn(Cc2cccc([N+](=O)[O-])c2)c1=O	none
CC1=NCCc2c1[nH]c1cc(O)ccc21	none
Cn1ccc(C(=O)Nc2ccc(Cl)cc2C(=O)c2ccccc2Cl)n1	none
COc1c(CC=C(C)C)c2c(c3oc(=O)c(-c4ccc(O)cc4)c(O)c13)C=CC(C)(C)O2	RMI FANCM FP 13
CC(C)=CCCC1(C)C=Cc2c(O)c3c(c(CC=C(C)C)c2O1)OC12C(=CC4CC1C(C)(C)OC2(C/C=C(/C)C(=O)O)C4=O)C3=O (stereo not given)	none
CC(N)Cc1ccc(O)cc1 (stereo not given)	none
NC1=NC(=O)C(c2ccccc2)O1 (stereo not given)	RMI FANCM FP 17
CCN(CC)CCN(C(=O)Cc1ccc2c(c1)OCO2)c1nc2c(C)c(C)ccc2s1	none
N[C@@H](CCl)C(=O)O	none
CN1CCN(c2ccccc2/C=N/NC(N)=S)CC1	none
CN(C)C(=O)O/N=C(/N)c1ccc(OCc2ccccc2F)cc1	none
COc1ccc(CC(=O)N2CCN(Cc3nc4ccccc4[nH]3)CC2)cc1	none
NC(Cc1cc(O)c(O)cc1O)C(=O)O (stereo not given)	RMI FANCM FP -4
CC(C)=CCCC1(C)C=Cc2c(O)c3c(c(CC=C(C)C)c2O1)OC12C(=CC4CC1C(C)(C)OC2(C/C=C(/C)C(=O)O)C4O)C3=O (stereo not given)	none
